The list is not random: actives were taken first. Their share in the collection is about 10%.
NPR1 antag = blocks ANP-stimulated signaling of human Npr1 receptor; P16066; HEK293 hNpr1 GloSensor cGMP, ANP-stimulated luminescence; Potency, µM (top dose mostly 46.3 µM), hits mostly inhibitors; hit rate 1.6% among 76,000; calls by dose curve; also: nearly all actives have a fitted effect of over 60% in size
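HEK293 cells stably expressing human Npr1 and cGMP GloSensor pGS-40F, loaded 2 h with 2% GloSensor reagent, given compound 30 min at room temperature. Luminescence read before and 20 min after 0.1 nM hNppA.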
3T3 cytotox = cytotoxic compounds in NIH 3T3 cells; AID 1345082; NIH 3T3 viability, CellTiter-Glo ATP luminescence, 48-72 h; Potency, µM (series often up to 96.7 µM), hits mostly inhibitors; hit rate 4.3% among 94,000; also: nearly all actives have a fitted effect of over 55% in size
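ATP-dependent luminescence (CellTiter-Glo) served as the viability signal for NIH 3T3 cells treated with compound for 48 or 72 hr at 37 °C.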
GPT2 inh = GPT2 alanine aminotransferase inhibition | Recombinant GPT2, coupled pyruvate oxidase/HRP Amplex Red fluorescence | Potency, µM (top dose mostly 57.7 µM), usual class: inhibitors | hit rate 0.25% among 100,000; also: nearly all actives have a fitted effect of over 60% in size
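Fluorescence of coupled pyruvate oxidase/HRP/Amplex Red system (50uM Amplex, 30 min, dark) reports pyruvate formed by GPT2. Enzyme reaction: 10ng/uL GPT2, 2mM L-alanine, 250uM a-KG, 30 min room temperature, pH 7.5; 50uM AOA control.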
HEK293 tox = HEK 293 cell cytotoxicity; Potency, µM (doses to about 115 µM), most hits filed as inhibitors; AID 1345083; HEK 293 viability, ATP luminescence (CellTiter-Glo), 48-72 h; hit rate 6.6% among 94,000; also: nearly all actives have a fitted effect of over 60% in size
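Read-out: CellTiter-Glo ATP luminescence. Cells: HEK 293, 250 cells/well. Exposure: 48 or 72 hr, 37 degree Celsius.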
Luciferase inh = inhibitors of firefly (Photinus pyralis) luciferase. purified P. pyralis luciferase, luminescence, biochemical. Potency, µM (highest dose often 115 µM), actives largely listed as inhibitors. hit rate 2.5% among 76,000; also: nearly all actives have a fitted effect of over 65% in size
Target sequence (P08659 whole entry, looked up): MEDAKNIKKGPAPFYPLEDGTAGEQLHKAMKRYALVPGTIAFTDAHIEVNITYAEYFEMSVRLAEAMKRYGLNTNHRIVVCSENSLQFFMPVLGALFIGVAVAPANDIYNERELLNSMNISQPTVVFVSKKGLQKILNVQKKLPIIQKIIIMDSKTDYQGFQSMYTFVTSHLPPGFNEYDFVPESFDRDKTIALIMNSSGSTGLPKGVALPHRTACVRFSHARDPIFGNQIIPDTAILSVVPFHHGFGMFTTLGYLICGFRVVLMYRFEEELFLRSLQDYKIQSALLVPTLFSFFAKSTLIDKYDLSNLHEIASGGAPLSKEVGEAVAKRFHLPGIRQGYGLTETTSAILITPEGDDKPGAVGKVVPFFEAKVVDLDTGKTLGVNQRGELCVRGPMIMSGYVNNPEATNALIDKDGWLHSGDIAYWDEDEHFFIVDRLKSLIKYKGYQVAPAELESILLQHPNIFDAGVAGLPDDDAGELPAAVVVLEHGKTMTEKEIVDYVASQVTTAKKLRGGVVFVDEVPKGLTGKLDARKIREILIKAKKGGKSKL
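Luminescence read by CCD imager after adding enzyme (10nM final) to wells holding compound, titrated in qHTS. Substrates 10uM each D-luciferin and ATP; buffer 50mM Tris acetate pH 7.5, 10mM Mg acetate, Tween-20, BSA.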
Hits are given with their value; 0 = inactive; ? = inconclusive; - = no result shown; ! = a repeat was not active. Unless noted, calls follow the shape of the dose curve; as a rule, active = well fitted curve in the direction sought with a large enough effect; inconclusive = small, poorly fitted or top-dose-only effect, or another doubt; inactive = no such curve, though single readings can be large; an effect the other way counts as inactive or inconclusive.

SMILES | NPR1 antag | 3T3 cytotox | GPT2 inh | HEK293 tox | Luciferase inh
O=C(c1cccc(C(F)(F)F)c1)N1CCOCC2(CN(Cc3ccccc3)C2)C1 | 0 | 7.08µM | 0 | 7.08µM | 0
Cc1nc(CCC(=O)N2CCn3nc(C(=O)Nc4ccccc4)cc3C2)n[nH]1 | 0 | 0 | 0 | 0 | 28.2µM
C=CCN1C[C@H](COCc2ccccc2)Oc2ccncc2[S+]1(=O)[O-] | - | ? | 0 | ? | -
O=C(C1CCCN1C(=O)c1ccc(C(F)(F)F)cc1)N1CCC(N2CCOCC2=O)CC1 (centres undefined) | - | 0 | 0 | 0 | -
COc1ccc(C(=O)N2C[C@@H]3C[C@H](C2)c2c(NS(=O)(=O)c4ccccc4)ccc(=O)n2C3)cc1 | 0 | 0 | 0 | 0 | 0
O=C(Nc1cccc(-c2nnc3n2CCCC3)c1)c1ccccc1Cl | 0 | 0 | 0 | 0 | 0
COCCNC(=O)[C@H]1C[C@H](Oc2cccnc2)CN1C(=O)NC(C)C | 0 | 0 | 0 | 0 | 0
C[C@H]1[C@@H]2[C@H]3OC(=O)[C@@H](C)[C@@H]3CC[C@@]2(C)CC[C@@H]1NC(=O)c1cncnc1 | 0 | 0 | 0 | 0 | 0
CN(C)c1ccc(CN2CCC3(C2)C(=O)N(c2ccccc2)c2ccccc23)cc1 (centres undefined) | - | 44.7µM | 0 | ? | -
CCOC(=O)C1(Cc2ccccc2Cl)CCN(C(=O)c2ccsc2)CC1 | 0 | 0 | 0 | 79µM | 25µM
Cc1cccc(NC(=O)CC2CCCN(c3cnn(CC4CC4)c(=O)c3)C2)c1 (centres undefined) | 0 | 25µM | 0 | ? | 0
CC(C)N1C(=O)C2(CCCC2)C1C(=O)N1CCN(C2CCCCC2)CC1 (centres undefined) | 0 | 0 | 0 | 0 | 0
COCCN(Cc1nccs1)C(=O)c1cnc(-c2ccccn2)[nH]c1=O | 0 | ? | 0 | 40µM | 0
CN(C)Cc1ccc(-c2cc(-c3ccncc3)c3cncn3c2)cc1 | 0 | ? | 0 | 89µM | ?
Cc1cc2cc(-c3c(C)noc3C)nc(N(C)CCN(C)C)c2o1 | 0 | ? | 0 | 100µM | 0
CS(=O)(=O)c1ccc(-c2cnc([C@@H]3COCCN3Cc3cnc4ccccc4c3)[nH]2)cc1 | 0 | 0 | 0 | 0 | 0
COc1ccccc1-c1ccc2c(C(=O)N(C)C)nn(C)c2n1 | - | 0 | 0 | 0 | -
CC1=NS(=O)(=O)N(C)C=C1C(=O)OCc1nc(-c2ccccc2Cl)no1 | 0 | 0 | 0 | ? | 0
CC1=C[C@@H](CNC(=O)COc2ccccc2)[C@H](C(C)C)C[C@H]1Cc1nc2ccncc2[nH]1 | ? | ? | 0 | ? | 0
N#Cc1ccccc1S(=O)(=O)N[C@H]1CO[C@H]2[C@@H]1OC[C@@H]2n1nnnc1Oc1cccc(N2CCOCC2)c1 | 0 | 0 | 0 | ? | 0
O=C(NCc1cccs1)c1cc(-c2cccs2)c2cccn2n1 | - | ? | 0 | 50µM | -
Cn1c(C(=O)N2CCNc3cnc(Nc4cccc(C(F)(F)F)c4)nc3C2)cc2ccccc21 | 0 | 40µM | 0 | 40µM | 0
COc1cc(F)cc(-c2ncc3c(n2)OCCN(c2cccc(C(F)(F)F)c2)C3=O)c1 | 0 | ? | 0 | 0 | 3.16µM
CC(C)CNC(=O)CN1CCOc2c(O)cc(-c3cccc(Cl)c3)cc2C1 | 0 | ? | 0 | ? | 0
Cc1ccc(CN2CCC3(CC2)CC(c2cccnc2)=NO3)cc1 | 0 | ? | 0 | 79µM! | 0
SMILES | NPR1 antag | 3T3 cytotox | GPT2 inh | HEK293 tox | Luciferase inh
Cc1nn2c(c1-c1ccccc1C(C)C)N(Cc1ccc3c(c1)CCO3)CCC2 | 0 | 28.2µM | 0 | 35.5µM | 0
O=C(NCc1ccccn1)c1nc2sccn2c1-c1cccc(C(F)(F)F)c1 | - | 31.6µM | 0 | ? | -
O=C(C1CCCN1c1nccc(Nc2ccccc2F)n1)N1CCN(c2ncccn2)CC1 (centres undefined) | - | 0 | 0 | 0 | -
Cc1nn(-c2ccccc2)c2c1C(C1CC1)N(C1CCN(C(=O)c3ccc(F)cc3)C1)C2=O (centres undefined) | - | ? | - | 35µM | -
Cc1noc2c(NCCCn3ccnc3)cc(-c3cccc(C(F)(F)F)c3)nc12 | 0 | ? | 0 | ? | 0
Cc1ccc(Cn2c(C3CCN(C(=O)c4cc(C)cc(C)c4)CC3)n[nH]c2=O)cc1 | 0 | 0 | 0 | ? | 0
CCOc1ccccc1C1NC(=O)N(CC(=O)NCc2ccccc2Cl)C2=C1C(=O)OC2 (centres undefined) | 0 | ? | 0 | ? | 0
Cc1nn(-c2ccccc2)c2c1C(C(C)C)N(C1CCN(C(=O)c3ccc(C(F)(F)F)cc3)CC1)C2=O (centres undefined) | - | 0 | - | 0 | -
C[S+](=O)([O-])c1ccc(-c2ncc3c(n2)OCCN(Cc2ccc(F)cc2F)C3=O)cc1 | 0 | 0 | 0 | ? | 0
O=C(Cc1ccccn1)NCCNC(=O)c1ccc(-c2cncnc2)cc1 | - | ? | - | 89.1µM | -
NC(=O)c1cccc(-c2ccc3c(n2)CN(Cc2ccc(F)cc2)C(=O)CO3)c1 | ? | ? | 0 | ? | 0
COc1ccc(NC(=O)[C@@H]2C[C@H](c3ccc(F)cc3)N(Cc3csc(C)n3)C2)cc1 | 0 | ? | 0 | 79µM | 0
Cc1ccc(-n2c(C3CCN(C(=O)Cc4cccc(C)c4)CC3)n[nH]c2=O)cc1 | 0 | ? | 0 | 0 | 0
CC1(C(=O)NCc2cccnc2)CCc2cnc(NCc3ccccc3)nc21 (centres undefined) | 0 | 35µM | 0 | 0 | 0
OC(c1cccc(C(F)(F)F)c1)c1nc(Nc2ccc(F)cc2F)n[nH]1 (centres undefined) | 0 | 70.8µM | 0 | 79.4µM | 0
Cc1ccccc1-c1nc(N2CCOCC2)cc2c1CN(Cc1ccccc1)C2=O | 0 | 25µM | 0 | 50µM | 0
COc1ccc(NC(=O)c2cnc3c(c2)N(C(=O)Cc2ccc(C(C)C)cc2)CCC3)cc1OC | ? | ? | 0 | 32µM | 0
COc1cc(CNc2nc(-c3c(C)noc3C)cc3cc(C)oc23)cc(OC)c1 | ? | 25µM | 0 | ? | 0
CC(O)CN1CCC(=O)N(C2CCCC2)Cc2ccccc21 (centres undefined) | - | ? | - | 0 | -
CCCCn1c(=O)c(C(=O)NCC2CCCCC2)nc2cccnc21 | - | ? | 0 | 35.5µM | -
O=C(NC1CCCCCC1)C1CCc2nnc(CN[S+](=O)([O-])c3ccccc3Cl)n21 (centres undefined) | - | 0 | 0 | 0 | -
CC(=O)Nc1cccc(-c2cc3c(ccn3Cc3ccncc3)c(N3CCOCC3)n2)c1 | 0 | ? | 0 | 0 | 0
Cc1nn(-c2ccccc2)c2c1C(C)N(C1CCN(C(=O)c3ccc(F)cc3)C1)C2=O (centres undefined) | - | ? | - | 45µM | -
COC[C@@H]1CN(C(=O)c2cccnc2)C[C@H]1c1ccccn1 | - | 0 | 0 | 0 | -
O=C(c1ccc2c(c1)OCO2)N1CCC2(CC1)N=C(c1ccc(Cl)cc1)NO2 | ? | 0 | 0 | ? | 0
Oc1ccccc1-c1cc(C2=CCOCC2)c2cncn2c1 | 0 | 63µM | 0 | 100µM | 0
CSCCNC(=O)C1CCCN(c2nccc(Nc3ccccc3F)n2)C1 (centres undefined) | - | 25µM | 0 | ? | -
CCOC(=O)C1CCN(C(=O)c2cn3cc(-c4ccc(F)cc4)sc3n2)CC1 | - | 0 | 0 | 0 | -

Screening results from PubChem.
